The values below come from PubChem BioAssay.

Assay [1] can be described thus: binders of probe aFSTL3 on microarray, primary screen, stem cell growth factor project, biochemical, small-molecule microarray, fluorescence 635/667 (AID 1064).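 Further: measures binding of the biotinylated anti-FSTL3 antibody to printed compounds.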 Conditions: higher = more signal.
Assay [2] in a line: binders from COS7 lysate, DM2A8 probe, primary screen, torsin A project, cell lysate, small-molecule microarray, fluorescence 635/667 (AID 1065). The note with it: higher = more signal, COS7 lysate expressing mutant human TOR1A.
Assay [3] in a line: binders of probe aFGF2 on microarray, primary screen, stem cell growth factor project, biochemical, small-molecule microarray, fluorescence 635/667 (AID 1067).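 Further: measures binding of biotinylated aFGF2 protein to printed compounds on slides; z-score merges feature fluorescence and signal-to-noise across triplicate slides.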 The note with it: higher = more signal.
Assay [4] in a line: binders of probe aFGF10 on microarray, primary screen, stem cell growth factor project, biochemical, small-molecule microarray, fluorescence 635/667 (AID 1071).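 Further: score merges 667 nm spot intensity and signal to noise from triplicate slides.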 Conditions: higher = more signal.
For assay [5], the target named is Neurogenic locus notch homolog protein 2 (Homo sapiens) (UniProt Q04721). The assay is described as follows: Notch2 binders on small-molecule microarrays, primary screen, biochemical, small-molecule microarray, 635 nm fluorescence, stem cell growth factors (AID 1073). The note with it: Notch2 binding, higher = more signal.
For assay [6], the target named is Pro-neuregulin-1, membrane-bound isoform (Homo sapiens) (UniProt Q02297). The assay is described as follows: NRG1 binders on small-molecule microarrays, primary screen, psychiatric disease protein project, biochemical, small-molecule microarray, fluorescence 635/667 (AID 1075).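 Further: score combines 667 nm spot fluorescence with signal to noise.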 Conditions: NRG1 binding, 635 nm fluorescence, higher = more signal.
For assay [7], the system named is Neuregulin-1 EGF-like domain. The assay is described as follows: binders of neuregulin-1 EGF-like domain, primary screen, biochemical, small-molecule microarray, 635 nm fluorescence (AID 1081).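 Further: binding of the protein to compounds printed on small-molecule microarray slides.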 The note with it: small-molecule microarray binding, higher = more signal.
A short description of assay [8]: FRG1 promoter luciferase signal modulators, primary screen, FRG1 inhibition for FSHD, cell-based, C2C12 myotubes, firefly/Renilla luciferase, luminescence (AID 1084). The note with it: higher = more signal, called active from +8 up or from −8 down.
Assay [9] in a line: binders of probe aFST on microarray, primary screen, stem cell growth factor project, biochemical, small-molecule microarray, fluorescence 635/667 (AID 1086).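 Further: score merges 667 nm fluorescence with signal-to-noise of each printed compound spot.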 The note with it: higher = more signal.
The nature of assay [10]: binders of probe aHhip on microarray, primary screen, stem cell growth factor project, biochemical, small-molecule microarray, fluorescence 635/667 (AID 1087).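 Further: score merges spot fluorescence at 667nm with spot signal to noise ratio.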 Conditions: higher = more signal.
Assay [11] relates to PRMT1 (protein arginine N-methyltransferase 1). The assay is described as follows: PRMT1 binders on small-molecule microarrays, primary screen, biochemical, small-molecule microarray, 635 nm fluorescence (AID 1088).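 Further: binding of Prmt1 protein to compounds spotted on small-molecule microarray slides.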 The note with it: small-molecule microarray binding, higher = more signal.
A short description of assay [12]: yeast growth modulation, basal conditions, primary screen, YJM789 clinical isolate, OD600, 24 h (AID 1089).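 Further: growth of clinical yeast isolate S. cerevisiae YJM 789 seeded 1000 cells per well; test concentration not given here.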 Conditions: S. cerevisiae YJM789 growth, higher = more signal, called active from +8 up or from −8 down.
Assay [13] can be described thus: fission yeast growth modulation, primary screen, strain 972, OD600, 24 h, no modulator (AID 1090).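 Further: basal condition with compound alone and no growth modifier present; test concentration not given here.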 The note with it: S. pombe 972 growth, higher = more signal, called active from +8 up or from −8 down.
A short description of assay [14]: S. cerevisiae growth modulation with rapamycin, primary screen, strain BY4716, OD600, 96 h (AID 1091). Further: test concentration not given here. The note with it: higher = more signal, called active from +8 up or from −8 down.
Assay [15] concerns the target Torsin-1A-interacting protein 2 (Homo sapiens) (UniProt Q8NFQ8). In words: LULL1 binders on small-molecule microarray, primary screen, cell lysate, human LULL1 lysate, 635/667 nm fluorescence (AID 1092).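 Further: probe is lysate of COS7 cells overexpressing human LULL1; score merges per-feature 667 nm fluorescence with signal-to-noise.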 Conditions: hLULL1 lysate binding, 635 nm fluorescence, higher = more signal.
Assay [16] in a line: E. coli growth modulation, two-sided OD650, primary screen, E. coli filamentation project, strain DRC41, 24 h (AID 1093).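 Further: MC1000 strain lacking acrAB efflux and sulA so SOS filamentation is blocked; test concentration not given here.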 Conditions: OD650, 24 h, higher = more signal, called active from +8 up or from −8 down.
Assay [17] in a line: small-molecule microarray binders of probe aLefty2, primary screen, biochemical, biotinylated probe, 635/667 nm fluorescence (AID 1094).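 Further: score merges spot fluorescence near 667 nm with spot signal-to-noise ratio.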 Conditions: higher = more signal.
Assay [18] relates to Noggin (protein binding on small-molecule microarray). The assay is described as follows: Noggin binders on small-molecule microarray, primary screen, biochemical, 635/667 nm fluorescence (AID 1095).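 Further: score merges 667 nm feature fluorescence with signal to noise over triplicate slides.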 Conditions: 635 nm fluorescence, higher = more signal.
Assay [19] addresses Neurogenic locus notch homolog protein 3 (Homo sapiens) (UniProt Q9UM47). In words: NOTCH3 binders on small-molecule microarray, primary screen, biochemical, 635/667 nm fluorescence (AID 1096). Conditions: NOTCH3 binding, 635 nm fluorescence, higher = more signal.
A short description of assay [20]: small-molecule microarray binders of probe aEGFR, primary screen, biochemical, biotinylated probe, 635/667 nm fluorescence (AID 1097).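 Further: probe is a biotinylated anti-EGFR antibody binding compounds printed on slides; score combines fluorescence near 667 nm and signal to noise of each spot.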 Conditions: higher = more signal.

The structures appear in SMILES notation. Activity calls are given as the source filed them.

Sequence of Pro-neuregulin-1, membrane-bound isoform (Homo sapiens) (Q02297 whole entry, looked up, the tested form may be a part, canonical isoform): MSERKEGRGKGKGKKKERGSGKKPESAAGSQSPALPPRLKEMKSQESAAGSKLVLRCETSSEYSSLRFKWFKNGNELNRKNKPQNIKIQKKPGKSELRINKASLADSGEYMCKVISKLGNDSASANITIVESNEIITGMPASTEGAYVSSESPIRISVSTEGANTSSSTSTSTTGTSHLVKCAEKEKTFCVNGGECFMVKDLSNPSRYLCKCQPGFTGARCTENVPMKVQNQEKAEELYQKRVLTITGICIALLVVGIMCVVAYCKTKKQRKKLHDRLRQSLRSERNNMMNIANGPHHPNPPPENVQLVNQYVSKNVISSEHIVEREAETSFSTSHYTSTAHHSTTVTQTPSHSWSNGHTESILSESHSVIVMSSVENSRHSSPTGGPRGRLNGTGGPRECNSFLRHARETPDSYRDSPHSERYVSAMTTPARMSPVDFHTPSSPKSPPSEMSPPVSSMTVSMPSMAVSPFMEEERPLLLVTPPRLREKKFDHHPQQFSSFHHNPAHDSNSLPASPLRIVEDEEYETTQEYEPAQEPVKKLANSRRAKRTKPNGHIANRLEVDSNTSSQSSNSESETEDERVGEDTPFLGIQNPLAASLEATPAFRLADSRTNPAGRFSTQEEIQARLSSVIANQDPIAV
Sequence of Torsin-1A-interacting protein 2 (Homo sapiens) (Q8NFQ8 whole entry, looked up): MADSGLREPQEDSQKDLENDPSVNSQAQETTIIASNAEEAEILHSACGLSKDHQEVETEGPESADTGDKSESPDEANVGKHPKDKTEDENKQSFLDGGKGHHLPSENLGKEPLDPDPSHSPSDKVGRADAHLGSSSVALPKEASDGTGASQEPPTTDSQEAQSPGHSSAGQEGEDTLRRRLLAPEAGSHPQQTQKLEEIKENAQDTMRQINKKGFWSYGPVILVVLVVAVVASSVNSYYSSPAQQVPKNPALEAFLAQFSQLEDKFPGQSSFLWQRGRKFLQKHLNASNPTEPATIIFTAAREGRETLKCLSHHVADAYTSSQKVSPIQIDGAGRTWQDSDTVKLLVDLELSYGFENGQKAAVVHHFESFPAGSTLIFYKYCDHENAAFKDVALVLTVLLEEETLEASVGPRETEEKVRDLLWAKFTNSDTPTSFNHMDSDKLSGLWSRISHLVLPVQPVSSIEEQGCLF
Sequence of Neurogenic locus notch homolog protein 3 (Homo sapiens) (Q9UM47 whole entry, looked up): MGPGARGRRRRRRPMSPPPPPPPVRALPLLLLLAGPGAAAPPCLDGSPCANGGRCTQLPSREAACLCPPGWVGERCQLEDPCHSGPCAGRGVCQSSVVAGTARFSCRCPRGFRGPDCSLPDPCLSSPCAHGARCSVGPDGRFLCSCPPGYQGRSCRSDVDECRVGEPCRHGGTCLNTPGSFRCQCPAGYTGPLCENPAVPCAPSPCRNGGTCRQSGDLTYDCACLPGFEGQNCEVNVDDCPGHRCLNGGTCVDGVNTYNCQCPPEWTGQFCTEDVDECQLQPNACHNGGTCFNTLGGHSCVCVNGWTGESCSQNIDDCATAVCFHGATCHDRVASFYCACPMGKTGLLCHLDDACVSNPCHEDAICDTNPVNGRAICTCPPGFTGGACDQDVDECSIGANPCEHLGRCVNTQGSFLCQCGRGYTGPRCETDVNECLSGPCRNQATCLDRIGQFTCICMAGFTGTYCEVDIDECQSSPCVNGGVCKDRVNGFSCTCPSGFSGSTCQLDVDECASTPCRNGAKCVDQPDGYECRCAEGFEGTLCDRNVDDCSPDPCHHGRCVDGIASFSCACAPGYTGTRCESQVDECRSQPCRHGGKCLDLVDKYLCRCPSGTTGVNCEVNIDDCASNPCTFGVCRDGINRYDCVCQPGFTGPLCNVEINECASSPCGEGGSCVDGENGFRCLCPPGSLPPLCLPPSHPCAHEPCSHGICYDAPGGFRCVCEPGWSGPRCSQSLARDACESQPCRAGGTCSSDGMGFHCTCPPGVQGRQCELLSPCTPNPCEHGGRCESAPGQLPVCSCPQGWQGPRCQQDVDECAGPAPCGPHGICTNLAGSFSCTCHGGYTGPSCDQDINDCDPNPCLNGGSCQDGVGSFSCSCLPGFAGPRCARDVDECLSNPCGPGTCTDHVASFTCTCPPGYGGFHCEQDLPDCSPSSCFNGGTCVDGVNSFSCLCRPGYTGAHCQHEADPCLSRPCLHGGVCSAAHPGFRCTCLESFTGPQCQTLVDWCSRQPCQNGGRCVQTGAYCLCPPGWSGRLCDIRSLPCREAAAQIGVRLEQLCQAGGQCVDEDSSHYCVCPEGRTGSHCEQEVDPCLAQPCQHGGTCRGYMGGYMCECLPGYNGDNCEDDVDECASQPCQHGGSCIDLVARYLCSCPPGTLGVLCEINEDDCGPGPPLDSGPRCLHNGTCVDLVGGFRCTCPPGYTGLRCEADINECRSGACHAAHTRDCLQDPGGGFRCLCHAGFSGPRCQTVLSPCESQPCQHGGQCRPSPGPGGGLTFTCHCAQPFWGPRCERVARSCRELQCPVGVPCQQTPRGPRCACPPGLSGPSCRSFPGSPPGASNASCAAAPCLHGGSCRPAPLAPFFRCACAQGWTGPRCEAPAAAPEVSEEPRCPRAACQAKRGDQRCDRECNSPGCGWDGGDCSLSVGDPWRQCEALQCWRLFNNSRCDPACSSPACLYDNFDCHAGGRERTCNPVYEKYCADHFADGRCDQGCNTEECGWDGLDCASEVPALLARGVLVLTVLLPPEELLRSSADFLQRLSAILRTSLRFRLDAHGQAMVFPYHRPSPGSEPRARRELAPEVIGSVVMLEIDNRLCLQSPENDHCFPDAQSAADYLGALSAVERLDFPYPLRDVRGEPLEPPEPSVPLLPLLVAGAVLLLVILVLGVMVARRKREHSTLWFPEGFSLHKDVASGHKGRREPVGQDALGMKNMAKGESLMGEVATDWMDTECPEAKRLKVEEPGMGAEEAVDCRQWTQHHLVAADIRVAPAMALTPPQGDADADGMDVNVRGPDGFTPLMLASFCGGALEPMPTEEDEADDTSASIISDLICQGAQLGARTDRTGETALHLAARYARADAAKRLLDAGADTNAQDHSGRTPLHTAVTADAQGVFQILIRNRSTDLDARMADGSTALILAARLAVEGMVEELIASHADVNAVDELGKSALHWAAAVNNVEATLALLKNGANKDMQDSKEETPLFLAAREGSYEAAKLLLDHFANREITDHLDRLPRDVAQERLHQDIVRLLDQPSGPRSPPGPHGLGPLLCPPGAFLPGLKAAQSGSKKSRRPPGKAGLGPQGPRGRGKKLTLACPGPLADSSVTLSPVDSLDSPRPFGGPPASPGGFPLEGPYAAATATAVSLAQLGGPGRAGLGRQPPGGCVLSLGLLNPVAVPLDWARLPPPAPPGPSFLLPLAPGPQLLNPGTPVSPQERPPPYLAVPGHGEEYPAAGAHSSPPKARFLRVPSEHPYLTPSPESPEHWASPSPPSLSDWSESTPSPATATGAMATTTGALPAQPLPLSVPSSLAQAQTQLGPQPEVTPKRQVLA

With `CC(C)CON=C1C[C@@H](O)[C@@H](O)[C@@H]2[C@@H]3C(=O)N([C@@H](C)c4ccccc4)C(=O)[C@@H]3CC[C@@H]12`, the composite z-score in [1] was 0.083; in [2] it was 0.114; in assay [3] it was -0.145; in assay [4] it was 0.107; in [5] it was 0.309; in [6], -0.104. The composite z-score in assay [7] was -0.546; in [9], 0.624; in assay [10], 0.0373; in [11], -0.413; in [15], 0.246; in assay [17], 0.224. Also, the composite z-score in assay [18] is 0.347; in assay [19], 0.114; in [20] it was -0.0286. In addition, the z-score in assay [8] was 0.431 (inactive); in [12], 0.281 (inactive); in assay [13] it was 0.603 (inactive); in assay [14], -0.188 (inactive); in assay [16], 0.3 (inactive).

As to `CCOC(=O)[C@H](Cc1ccccc1)NC(=O)CCC1CC(OC(=O)NCc2ccc3c(c2)OCO3)CC2(CCCC(COC(=O)NCCc3ccc(Cl)cc3)O2)O1` (stereo not given in full), the composite z-score in assay [1] is -0.415; in [2] it was 0.388; in assay [3], -0.114; in assay [4] it was 0.351; in assay [5], 0.832; in [6] it was 0.107. The composite z-score was 0.918 in assay [7]; -0.18 in [9]; -0.0994 in assay [10]; 1.55 in [11]; 1.78 in assay [15]; -0.148 in assay [17]. The composite z-score in [18] is 0.819; in [19] it was 1.16; in assay [20], -0.081. Further, the z-score was -0.327 (inactive) in [8]; -1.93 (inactive) in [12]; -0.616 (inactive) in assay [13]; 0.376 (inactive) in [14]; -0.698 (inactive) in assay [16].

In the case of `CCN1C(=O)[C@H]2[C@H]3[C@H](O)[C@H](O)CC(=NOC(C)CN4CCCc5nc(C)c(C)cc54)[C@@H]3CC[C@H]2C1=O` (stereo not given in full), the composite z-score in assay [1] is -0.342; in assay [2], 0.564; in assay [3] it was -0.0468; in assay [4] it was 0.49; in [5] it was 0.724; in assay [6], -0.0318. Besides, the composite z-score in assay [7] was determined as 0.963; in assay [9], 0.372; in assay [10] it was 0.0596; in assay [11], 1.46; in assay [15], 0.404; in assay [17], 0.0416. In addition, the composite z-score in assay [18] is 1.16; in assay [19], 0.597; in assay [20], 0.012. Further, the z-score in assay [8] was -0.266 (inactive); in assay [12] it was -0.0428 (inactive); in [13] it was 1.19 (inactive); in assay [14], 0.385 (inactive); in [16] it was 1.32 (inactive).

With `CC(C)CON=C1C[C@@H](O)[C@@H](O)[C@@H]2[C@@H]3C(=O)N(Cc4ccc5c(c4)OCO5)C(=O)[C@@H]3CC[C@@H]12`, the composite z-score is -0.345 in [1]; -0.142 in [2]; 0.0138 in [3]; 0.11 in assay [4]; -0.0138 in assay [5]; 0.474 in assay [6]. The composite z-score is 0.814 in assay [7]; -0.141 in assay [9]; 0.0659 in [10]; 0.731 in assay [11]; 1.69 in assay [15]; -0.195 in assay [17]. Moreover, the composite z-score in assay [18] is 0.697; in [19] it was -0.173; in assay [20], -0.192. Besides, the z-score was -0.197 (inactive) in assay [8]; -0.12 (inactive) in [12]; 0.54 (inactive) in assay [13]; -0.409 (inactive) in [14]; -0.38 (inactive) in assay [16].

Take `CC(C)CON=C1C[C@@H](O)[C@@H](O)[C@@H]2[C@@H]3C(=O)N(c4ccc(F)cc4F)C(=O)[C@@H]3CC[C@@H]12`: the composite z-score in assay [1] is -0.527; in assay [2], 0.118; in [3], -0.0502; in assay [4], 0.345; in assay [5] it was 0.429; in [6] it was 0.984. In addition, the composite z-score is 0.557 in [7]; 0.283 in assay [9]; -0.0994 in assay [10]; 0.601 in assay [11]; 0.956 in [15]; -0.212 in [17]. In addition, the composite z-score in [18] is 0.344; in [19] it was 0.898; in assay [20] it was -0.026. The z-score is 0.581 (inactive) in assay [8]; 0.0347 (inactive) in assay [12]; -0.786 (inactive) in assay [13]; -0.733 (inactive) in [14]; 1.24 (inactive) in assay [16].
